# Laboratory results taken from PubChem BioAssay (NCI).
# Several values for one entry are separate records, joined by “and”; a condition that tells them apart may be missing. Equal entries are not always repeated. This is part of a sample that, as a whole, favours compounds with a hit. Of some 83,000 tested, about 20% had one in any assay.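 Step 1: grow cells in 96-well plates. Step 2: add test compound at a single concentration. Step 3: incubate 48 h. Step 4: record percent growth.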 Activity calls are given as the source filed them. How the source made its calls: active means growth percent below 10; inactive means the rest.
# What was measured:
# Test in all cases: NCI-60 one-dose screen, 48 h (100 = growth as untreated, 0 = no growth, -100 = all killed)
# T-47D breast = settings: 10 µM unless noted
# BT-549 breast = tested on: BT-549 breast
# MDA-MB-435 melanoma = tested on: MDA-MB-435 melanoma
# SW-620 colon = tested on: SW-620 colon
# MCF7 breast = tested on: MCF7 breast
# HCT-116 colon = tested on: HCT-116 colon
# HCC-2998 colon = tested on: HCC-2998 colon
# KM12 colon = tested on: KM12 colon
smiles,measurement,setting,value
COc1ccc(/C(C#N)=C/c2ccccn2)cc1,growth,T-47D breast,88.7% (inactive) and 115% (inactive)
same,growth,BT-549 breast; 10 µM unless noted,103% (inactive)
same,growth,MDA-MB-435 melanoma; 10 µM unless noted,97% (inactive) and 106% (inactive)
same,growth,SW-620 colon; 10 µM unless noted,112% (inactive) and 130% (inactive)
same,growth,MCF7 breast; 10 µM unless noted,104% (inactive) and 102% (inactive)
same,growth,HCT-116 colon; 10 µM unless noted,96.3% (inactive) and 104% (inactive)
same,growth,HCC-2998 colon; 10 µM unless noted,97.7% (inactive) and 103% (inactive)
same,growth,KM12 colon; 10 µM unless noted,101% (inactive) and 102% (inactive)
NC(=S)N/N=C(\c1ccc(Br)cc1)C1CC1,growth,T-47D breast,70.1% (inactive) and 36.2% (inactive)
same,growth,BT-549 breast; 10 µM unless noted,99.6% (inactive) and 106% (inactive)
same,growth,MDA-MB-435 melanoma; 10 µM unless noted,92% (inactive) and 91.9% (inactive)
same,growth,SW-620 colon; 10 µM unless noted,79.7% (inactive) and 71.1% (inactive)
same,growth,MCF7 breast; 10 µM unless noted,24.4% (inactive) and 20.6% (inactive)
same,growth,HCT-116 colon; 10 µM unless noted,7.26% (active) and 2.42% (active)
same,growth,HCC-2998 colon; 10 µM unless noted,97.2% (inactive) and 93.9% (inactive)
same,growth,KM12 colon; 10 µM unless noted,101% (inactive) and 108% (inactive)
Oc1c(Cl)cc(Cl)cc1Sc1cc(Cl)cc(Cl)c1O,growth,T-47D breast,77.4% (inactive) and 52.2% (inactive) and 80.7% (inactive)
same,growth,BT-549 breast; 10 µM unless noted,32.1% (inactive) and 77% (inactive)
same,growth,MDA-MB-435 melanoma; 10 µM unless noted,51% (inactive) and 26.6% (inactive) and 92.5% (inactive)
same,growth,SW-620 colon; 10 µM unless noted,15.7% (inactive) and 26.6% (inactive) and 83% (inactive)
same,growth,MCF7 breast; 10 µM unless noted,73.1% (inactive) and 5.37% (active) and 69.8% (inactive)
same,growth,HCT-116 colon; 10 µM unless noted,18.7% (inactive) and 11.8% (inactive) and 76.7% (inactive)
same,growth,HCC-2998 colon; 10 µM unless noted,50% (inactive) and 23.1% (inactive) and 86% (inactive)
same,growth,KM12 colon; 10 µM unless noted,46.7% (inactive) and 21% (inactive) and 80.2% (inactive)
CC(=O)Nc1cccc2c1CCCC2,growth,T-47D breast,92.7% (inactive)
same,growth,BT-549 breast; 10 µM unless noted,97% (inactive)
same,growth,MDA-MB-435 melanoma; 10 µM unless noted,103% (inactive) and 110% (inactive)
same,growth,SW-620 colon; 10 µM unless noted,108% (inactive) and 107% (inactive)
same,growth,MCF7 breast; 10 µM unless noted,92.1% (inactive) and 91.2% (inactive)
same,growth,HCT-116 colon; 10 µM unless noted,97.5% (inactive) and 102% (inactive)
same,growth,HCC-2998 colon; 10 µM unless noted,99.8% (inactive) and 95.3% (inactive)
same,growth,KM12 colon; 10 µM unless noted,102% (inactive) and 103% (inactive)
CCN(CC)CCc1nc(-c2ccccc2)no1,growth,T-47D breast,55.8% (inactive) and 81.1% (inactive)
same,growth,BT-549 breast; 10 µM unless noted,55.2% (inactive) and 103% (inactive)
same,growth,MDA-MB-435 melanoma; 10 µM unless noted,90.1% (inactive) and 99.3% (inactive)
same,growth,SW-620 colon; 10 µM unless noted,73.3% (inactive) and 114% (inactive)
same,growth,MCF7 breast; 10 µM unless noted,58.5% (inactive) and 96% (inactive)
same,growth,HCT-116 colon; 10 µM unless noted,85.5% (inactive) and 103% (inactive)
same,growth,KM12 colon; 10 µM unless noted,85% (inactive) and 111% (inactive)
Cc1nn(-c2ccccc2)nc1C(=O)Nc1ccccc1C(=O)NCC1CC1,growth,T-47D breast,76.8% (inactive) and 28.7% (inactive)
same,growth,BT-549 breast; 10 µM unless noted,123% (inactive) and 84.8% (inactive)
same,growth,MDA-MB-435 melanoma; 10 µM unless noted,102% (inactive) and 85.9% (inactive)
same,growth,SW-620 colon; 10 µM unless noted,104% (inactive) and 68.7% (inactive)
same,growth,MCF7 breast; 10 µM unless noted,81.1% (inactive) and 56.5% (inactive)
same,growth,HCT-116 colon; 10 µM unless noted,63.9% (inactive) and -13.4% (active)
same,growth,KM12 colon; 10 µM unless noted,117% (inactive) and 93.9% (inactive)
c1ccc(NCc2ccc3c(c2)OCO3)cc1,growth,T-47D breast,94.3% (inactive) and 110% (inactive)
same,growth,BT-549 breast; 10 µM unless noted,99.4% (inactive) and 85.2% (inactive)
same,growth,MDA-MB-435 melanoma; 10 µM unless noted,111% (inactive) and 98.2% (inactive)
same,growth,SW-620 colon; 10 µM unless noted,102% (inactive) and 101% (inactive)
same,growth,MCF7 breast; 10 µM unless noted,99.7% (inactive) and 102% (inactive)
same,growth,HCT-116 colon; 10 µM unless noted,103% (inactive) and 98.3% (inactive)
same,growth,KM12 colon; 10 µM unless noted,103% (inactive) and 102% (inactive)
COc1ccccc1C(C)=O,growth,T-47D breast,106% (inactive) and 96.2% (inactive)
same,growth,BT-549 breast; 10 µM unless noted,109% (inactive) and 100% (inactive)
same,growth,MDA-MB-435 melanoma; 10 µM unless noted,104% (inactive) and 112% (inactive)
same,growth,SW-620 colon; 10 µM unless noted,95.4% (inactive) and 105% (inactive)
same,growth,MCF7 breast; 10 µM unless noted,103% (inactive) and 96.6% (inactive)
same,growth,HCT-116 colon; 10 µM unless noted,107% (inactive) and 102% (inactive)
same,growth,HCC-2998 colon; 10 µM unless noted,111% (inactive) and 107% (inactive)
same,growth,KM12 colon; 10 µM unless noted,102% (inactive) and 111% (inactive)
O=Nc1ccc(O)cc1,growth,T-47D breast,87.5% (inactive) and 85.2% (inactive)
same,growth,BT-549 breast; 10 µM unless noted,83% (inactive)
same,growth,MDA-MB-435 melanoma; 10 µM unless noted,104% (inactive) and 108% (inactive)
same,growth,SW-620 colon; 10 µM unless noted,86.1% (inactive) and 94.1% (inactive)
same,growth,MCF7 breast; 10 µM unless noted,84.6% (inactive) and 93.4% (inactive)
same,growth,HCT-116 colon; 10 µM unless noted,103% (inactive) and 78.3% (inactive)
same,growth,HCC-2998 colon; 10 µM unless noted,101% (inactive) and 104% (inactive)
same,growth,KM12 colon; 10 µM unless noted,101% (inactive) and 94.7% (inactive)
C#CCN(C)Cc1ccccc1,growth,T-47D breast,96.9% (inactive) and 99.3% (inactive)
same,growth,BT-549 breast; 10 µM unless noted,94.6% (inactive) and 141% (inactive)
same,growth,MDA-MB-435 melanoma; 10 µM unless noted,107% (inactive) and 98.3% (inactive)
same,growth,SW-620 colon; 10 µM unless noted,104% (inactive) and 103% (inactive)
same,growth,MCF7 breast; 10 µM unless noted,118% (inactive) and 95.9% (inactive)
same,growth,HCT-116 colon; 10 µM unless noted,99.6% (inactive) and 86.9% (inactive)
same,growth,KM12 colon; 10 µM unless noted,109% (inactive) and 102% (inactive)
O=c1c2ccccc2nc2n1Cc1nc3ccccc3c(=O)n1C2,growth,BT-549 breast; 10 µM unless noted,89.8% (inactive) and 94.1% (inactive)
same,growth,MDA-MB-435 melanoma; 10 µM unless noted,93.5% (inactive) and 101% (inactive)
same,growth,SW-620 colon; 10 µM unless noted,97.3% (inactive) and 103% (inactive)
same,growth,MCF7 breast; 10 µM unless noted,84.5% (inactive) and 97.9% (inactive)
same,growth,HCT-116 colon; 10 µM unless noted,111% (inactive) and 94.6% (inactive)
same,growth,HCC-2998 colon; 10 µM unless noted,106% (inactive) and 104% (inactive)
same,growth,KM12 colon; 10 µM unless noted,99.6% (inactive) and 101% (inactive)
O=[N+]([O-])c1ccc(-n2[nH]nnc2=S)cc1,growth,BT-549 breast; 10 µM unless noted,104% (inactive)
same,growth,MDA-MB-435 melanoma; 10 µM unless noted,106% (inactive)
same,growth,SW-620 colon; 10 µM unless noted,103% (inactive)
same,growth,MCF7 breast; 10 µM unless noted,95% (inactive)
same,growth,HCT-116 colon; 10 µM unless noted,101% (inactive)
same,growth,HCC-2998 colon; 10 µM unless noted,101% (inactive)
same,growth,KM12 colon; 10 µM unless noted,108% (inactive)
CC1=CCC2CC1C2(C)C (stereo not given),growth,T-47D breast,105% (inactive) and 102% (inactive)
same,growth,MDA-MB-435 melanoma; 10 µM unless noted,98.3% (inactive) and 94.2% (inactive)
same,growth,SW-620 colon; 10 µM unless noted,101% (inactive) and 103% (inactive)
same,growth,MCF7 breast; 10 µM unless noted,98.1% (inactive) and 91.6% (inactive)
same,growth,HCT-116 colon; 10 µM unless noted,92.2% (inactive)
same,growth,HCC-2998 colon; 10 µM unless noted,42.3% (inactive)
same,growth,KM12 colon; 10 µM unless noted,100% (inactive) and 110% (inactive)
CCN(CC)CCCC(CNc1ccnc2cc(Cl)ccc12)c1ccc(Cl)cc1 (stereo not given),growth,T-47D breast,-41.1% (active) and 114% (inactive)
same,growth,MDA-MB-435 melanoma; 10 µM unless noted,-93.3% (active) and -61.5% (active)
same,growth,SW-620 colon; 10 µM unless noted,6.45% (active) and -100% (active)
same,growth,MCF7 breast; 10 µM unless noted,-31.8% (active) and 70.3% (inactive)
same,growth,HCT-116 colon; 10 µM unless noted,-15.1% (active) and -20.3% (active)
same,growth,KM12 colon; 10 µM unless noted,1.49% (active) and 33.3% (inactive)
Cc1[nH]c(-c2nc3ccccc3[nH]2)c(C)c1C(=O)NC(C)C1CCCCC1 (stereo not given),growth,BT-549 breast; 10 µM,95.5% (inactive)
same,growth,BT-549 breast; 100 µM,-81.6% (active)
same,growth,MDA-MB-435 melanoma; 10 µM,37.5% (inactive)
same,growth,MDA-MB-435 melanoma; 100 µM,-94.8% (active)
same,growth,SW-620 colon; 10 µM,92.9% (inactive)
same,growth,SW-620 colon; 100 µM,-68.8% (active)
same,growth,MCF7 breast; 10 µM,71.1% (inactive)
same,growth,MCF7 breast; 100 µM,-73.7% (active)
same,growth,HCT-116 colon; 10 µM,85.5% (inactive)
same,growth,HCT-116 colon; 100 µM,-76.8% (active)
same,growth,HCC-2998 colon; 10 µM,97.9% (inactive)
same,growth,HCC-2998 colon; 100 µM,-82.6% (active)
same,growth,KM12 colon; 10 µM,84.4% (inactive)
same,growth,KM12 colon; 100 µM,-91.8% (active)
c1ccc(N(c2ccccc2)c2ccccc2)cc1,growth,BT-549 breast; 10 µM unless noted,106% (inactive)
same,growth,MDA-MB-435 melanoma; 10 µM unless noted,104% (inactive)
same,growth,SW-620 colon; 10 µM unless noted,103% (inactive)
same,growth,MCF7 breast; 10 µM unless noted,117% (inactive)
same,growth,HCT-116 colon; 10 µM unless noted,99.6% (inactive)
same,growth,HCC-2998 colon; 10 µM unless noted,111% (inactive)
same,growth,KM12 colon; 10 µM unless noted,105% (inactive)
Cc1n[nH]c(=O)n(/N=C\c2c[nH]c3ccccc23)c1=O,growth,BT-549 breast; 10 µM unless noted,117% (inactive)
same,growth,MDA-MB-435 melanoma; 10 µM unless noted,107% (inactive)
same,growth,SW-620 colon; 10 µM unless noted,106% (inactive)
same,growth,MCF7 breast; 10 µM unless noted,91.1% (inactive)
same,growth,HCT-116 colon; 10 µM unless noted,113% (inactive)
same,growth,HCC-2998 colon; 10 µM unless noted,108% (inactive)
same,growth,KM12 colon; 10 µM unless noted,105% (inactive)
Cc1ccc(S(=O)(=O)NCN2C(=O)c3ccccc3C2=O)cc1,growth,BT-549 breast; 10 µM unless noted,101% (inactive)
same,growth,MDA-MB-435 melanoma; 10 µM unless noted,111% (inactive)
same,growth,SW-620 colon; 10 µM unless noted,108% (inactive)
same,growth,MCF7 breast; 10 µM unless noted,95.2% (inactive)
same,growth,HCT-116 colon; 10 µM unless noted,98.5% (inactive)
same,growth,HCC-2998 colon; 10 µM unless noted,99.4% (inactive)
same,growth,KM12 colon; 10 µM unless noted,110% (inactive)
COc1ccc(Cl)cc1C(=O)NCCc1ccc(S(=O)(=O)NC(=O)NC2CCCCC2)cc1,growth,BT-549 breast; 10 µM,109% (inactive) and 107% (inactive)
same,growth,BT-549 breast; 100 µM,67% (inactive)
same,growth,MDA-MB-435 melanoma; 10 µM,103% (inactive) and 107% (inactive)
same,growth,MDA-MB-435 melanoma; 100 µM,69.5% (inactive)
same,growth,SW-620 colon; 10 µM,99.3% (inactive) and 109% (inactive)
same,growth,SW-620 colon; 100 µM,82.9% (inactive)
same,growth,HCT-116 colon; 10 µM,110% (inactive) and 96.1% (inactive)
same,growth,HCT-116 colon; 100 µM,67.3% (inactive)
same,growth,HCC-2998 colon; 10 µM,126% (inactive) and 118% (inactive)
same,growth,HCC-2998 colon; 100 µM,87.4% (inactive)
same,growth,KM12 colon; 10 µM,109% (inactive) and 108% (inactive)
same,growth,KM12 colon; 100 µM,60.1% (inactive)
